This is a sample that favours compounds with a hit; in the whole collection about 1.6% have one here.
MEX-5 binding – MEX-5 zinc finger RNA-binding disruptors – biochemical, C. elegans, fluorescence polarization, MLPCN library, primary screen | MEX-5/FITC-TCR2 RNA binding; stronger effect = lower value | activity score (negative = inhibition of binding), % at 10 µM | hit rate 0.38% among 300,000 | AID 1832, 2009;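 active = inhibition past about -25% in most replicates, and total fluorescence under double the plate's negative control median, limit read from the data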;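 also: 0% = DMSO and -100% = 5 µM competing unlabeled TCR2 RNA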
PME-1 inh – PME-1 inhibitors via competitive probe labeling, primary screen, biochemical, fluorescence polarization, FP-Rh probe, HTS | hit rate 0.53% among 320,000 | inhibition, % at 5.9 µM | recombinant PME-1;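 active = inhibition above the campaign mean of all compounds plus 3 SD, cut at about 26% in these data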;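 also: competitive labeling of PME-1 active site by serine hydrolase directed probe; 0% = PME-1 with DMSO and 100% = wells lacking PME-1 enzyme; inhibitors block probe labeling so polarization falls and inhibition rises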
PREPL inhibitor – PREPL enzyme inhibitors, primary screen, biochemical, fluorescence polarization; recombinant PREPL, fluorescence polarization activity-based probe; Prolyl endopeptidase-like (Homo sapiens), Q4J6C6; hit rate 0.68% among 320,000; AID 2751, 2010; inhibition, % at 5.96 µM;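 also: 0% = enzyme with DMSO and 100% = wells lacking enzyme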
LYPLA2 counter – LYPLA2 inhibitors, primary screen, counter-screen for PME1 inhibitor project, biochemical, fluorescence polarization, FP-Rh probe ABPP; Acyl-protein thioesterase 2 (Homo sapiens), O95372; recombinant LYPLA2; inhibition, % at 5.9 µM; hit rate 0.38% among 320,000;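 active = inhibition above the screen-wide mean plus 3 SD, limit set per campaign, cut at about 26% in these data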;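 also: 0% = LYPLA2 with DMSO and 100% = wells lacking LYPLA2 enzyme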
Target sequence (O95372 whole entry, looked up): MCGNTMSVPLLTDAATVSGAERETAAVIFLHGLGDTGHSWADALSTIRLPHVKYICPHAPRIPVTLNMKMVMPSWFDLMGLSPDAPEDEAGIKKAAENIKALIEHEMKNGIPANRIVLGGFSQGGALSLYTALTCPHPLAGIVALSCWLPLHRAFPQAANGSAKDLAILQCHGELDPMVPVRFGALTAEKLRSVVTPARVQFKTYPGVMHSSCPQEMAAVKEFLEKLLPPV
Fam108B counter – mouse Fam108B serine hydrolase inhibitors, primary screen, counter-screen for RBBP9 inhibitor project, biochemical, fluorescence polarization | recombinant Fam108B, FP-Rh probe fluorescence polarization | inhibition, % at 9.51 µM | hit rate 0.33% among 300,000;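 active = inhibition above the screen mean inhibition plus 3 SD, computed separately per campaign, cut at about 18% in these data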;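 also: inhibitors lower polarization as less probe binds the enzyme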
LYPLA1 inh – LYPLA1 inhibitors, primary screen, counter-screen for PME1 inhibitor project, biochemical, fluorescence polarization, FP-Rh probe ABPP; Acyl-protein thioesterase 1 (Homo sapiens), O75608; recombinant LYPLA1; inhibition, % at 5.9 µM; hit rate 0.16% among 320,000; AID 2174, 2009;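 active = inhibition above the mean of all tested compounds plus 3 SD, set per campaign, cut at about 14% in these data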;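 also: inhibitors block serine hydrolase probe labeling of LYPLA1 so polarization falls; 0% = enzyme with DMSO and 100% = wells lacking LYPLA1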
Target sequence (O75608 whole entry, looked up): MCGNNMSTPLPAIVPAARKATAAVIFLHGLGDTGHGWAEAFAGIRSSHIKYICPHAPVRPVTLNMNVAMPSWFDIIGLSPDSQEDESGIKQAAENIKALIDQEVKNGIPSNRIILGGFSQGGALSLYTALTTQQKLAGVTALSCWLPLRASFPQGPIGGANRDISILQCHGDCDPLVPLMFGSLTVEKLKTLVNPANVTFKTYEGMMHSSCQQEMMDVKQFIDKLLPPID
PREPL confirm – human PREPL enzyme inhibitors, confirmation, biochemical, fluorescence polarization | shares compounds with PREPL inhibitor | recombinant PREPL, fluorescence polarization activity probe | inhibition, % at 5.96 µM | hit rate 67% among 2,000 | AID 2803, 2010;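 also: 0% = protein with DMSO and 100% = wells lacking protein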
* hit, by the source's call. Rule as the data show it, unless noted: active = inhibition above about 43%; inactive = the rest.

For COc1cc2[nH]c3c(N4CCN(c5ccc(Cl)cc5)CC4)ncnc3c2cc1OC the results were MEX-5 binding -2, PME-1 inh 28*, PREPL inhibitor 95*, LYPLA2 counter -40, Fam108B counter 14, LYPLA1 inh -26 and PREPL confirm 75*.
C=CC[C@H](CC(=O)N(CCO)Cc1ccccc1)C(=O)N[C@H](C)COC(=O)[C@@H](CC=C)Cc1ccc(F)cc1 was read as PREPL inhibitor 12.
Screening COc1cc([N+](=O)[O-])cc(/C=N/NC(=O)Cn2cncn2)c1O returned MEX-5 binding -12, PME-1 inh 2, PREPL inhibitor -5, LYPLA2 counter 2, Fam108B counter 5 and LYPLA1 inh 2.
`O=C(CN1CCCCCC1)Nc1cc([N+](=O)[O-])ccc1Cl` gave MEX-5 binding 0, PME-1 inh -10, PREPL inhibitor 16, LYPLA2 counter 18, Fam108B counter 0 and LYPLA1 inh 10.
For Cc1cnc(NC(=O)CCCNC(=O)c2ccc(Cl)cc2)s1 the results were PME-1 inh 6, PREPL inhibitor 19, LYPLA2 counter 3 and LYPLA1 inh -3.
Screening CCOc1cc(/C=C2/C(=N)N3C(=NC2=O)SN=C3S(C)(=O)=O)ccc1OC(=O)c1ccco1 returned MEX-5 binding 19, PME-1 inh -7, PREPL inhibitor 52*, LYPLA2 counter 0, Fam108B counter -1, LYPLA1 inh 2 and PREPL confirm 71*.
O=[N+]([O-])c1cccnc1Sc1ccc(Br)cc1 was read as PME-1 inh 9, PREPL inhibitor -9, LYPLA2 counter 11, Fam108B counter 2 and LYPLA1 inh 7.
For O=C(/C=C/c1cccc([N+](=O)[O-])c1)NCCSc1ccccc1 the results were MEX-5 binding 1, PME-1 inh 3, PREPL inhibitor 46*, LYPLA2 counter 5, Fam108B counter 0, LYPLA1 inh 2 and PREPL confirm 41.
CC(C)(C)c1ccc(C(=O)N2CCN(C(=O)C3CCCCC3)CC2)cc1 was read as MEX-5 binding -3, PME-1 inh -2, PREPL inhibitor -4, LYPLA2 counter 4, Fam108B counter -4 and LYPLA1 inh 1.
`CCOC(=O)C1CCN(S(=O)(=O)c2ccc3c(c2)CC(=O)N3)CC1` gave MEX-5 binding 2, PME-1 inh -3, PREPL inhibitor -12, LYPLA2 counter -5, Fam108B counter 3 and LYPLA1 inh -2.
For COc1ccc(C(=O)NC(=S)Nc2ccc3oc(=O)ccc3c2)cc1[N+](=O)[O-] the results were MEX-5 binding -2, PME-1 inh 0, PREPL inhibitor 47*, LYPLA2 counter 16, Fam108B counter -12, LYPLA1 inh 2 and PREPL confirm 3.
`COc1cc(/C=N/N=C(N)N)ccc1OCc1ccccc1Cl` gave MEX-5 binding 1, PME-1 inh 2, PREPL inhibitor 49*, LYPLA2 counter -5, Fam108B counter -3, LYPLA1 inh -4 and PREPL confirm 48*.
For C=CCn1cc(/C=N/Nc2nc3ccccc3[nH]2)c2ccccc21 the results were MEX-5 binding 1, PME-1 inh 3, PREPL inhibitor 45*, LYPLA2 counter 12, Fam108B counter 14, LYPLA1 inh 1 and PREPL confirm 50*.
Screening CC1(C)Cc2c(cnn2-c2ccccc2)C(NC(=O)CCCN2CCCC2=O)C1 (stereo not drawn) returned MEX-5 binding 0, PME-1 inh -3, PREPL inhibitor -7, LYPLA2 counter 6, Fam108B counter 4 and LYPLA1 inh -1.
c1ccc(C(c2nnnn2Cc2ccco2)N2CCN(c3nc4ccccc4s3)CC2)cc1 (stereo not drawn) was read as MEX-5 binding -2, PME-1 inh -1, PREPL inhibitor 44*, LYPLA2 counter 3, Fam108B counter -6, LYPLA1 inh 0 and PREPL confirm 41.
COc1cccc(N2CCN(c3ncnc4c3[nH]c3ccccc34)CC2C)c1 (stereo not drawn) was read as MEX-5 binding -1, PME-1 inh 21, PREPL inhibitor 46*, LYPLA2 counter -1, Fam108B counter 15, LYPLA1 inh -6 and PREPL confirm 46*.
CCOC(=O)Cc1csc(NC(=O)Nc2ccc(C)cc2)n1 was read as MEX-5 binding 2, PME-1 inh 4, PREPL inhibitor 16, LYPLA2 counter 6, Fam108B counter -2 and LYPLA1 inh 1.
`COc1ccc(-n2c(-c3ccccc3)cc3c2CCCC3=O)cc1` gave MEX-5 binding -2, PME-1 inh 15, PREPL inhibitor 49*, LYPLA2 counter -1, Fam108B counter 1, LYPLA1 inh 0 and PREPL confirm 41.
For O=C(NCCCn1ccnc1)C1CCN(S(=O)(=O)c2cc([N+](=O)[O-])ccc2Cl)CC1 the results were PREPL inhibitor 47* and PREPL confirm 41.
For O=C1Nc2ccccc2S/C1=C/Nc1cccc(Cl)c1 the results were MEX-5 binding 2, PME-1 inh 7, PREPL inhibitor 45*, LYPLA2 counter 3, Fam108B counter 1, LYPLA1 inh -3 and PREPL confirm 33.
`CCN1C(=O)/C(=C2/Sc3ccccc3N2CC)S/C1=N\c1ncn[nH]1` gave MEX-5 binding 9, PME-1 inh 34*, PREPL inhibitor 48*, LYPLA2 counter 3, Fam108B counter 14, LYPLA1 inh 10 and PREPL confirm 33.
`COc1cccc2sc(Nc3nnc(-c4ccccc4Cl)o3)nc12` gave MEX-5 binding 1, PME-1 inh 22, PREPL inhibitor 26, LYPLA2 counter -1, Fam108B counter 5 and LYPLA1 inh 4.
COc1ccc(NC(=O)c2ccc(Cn3cc(Cl)cn3)cc2)cc1 was read as MEX-5 binding 0, PME-1 inh -4, PREPL inhibitor 3, LYPLA2 counter 6, Fam108B counter -6 and LYPLA1 inh -1.
`O=C(O)c1cc(-c2ccccc2Cl)n(-c2cccc(Cl)c2)n1` gave MEX-5 binding 0, PME-1 inh -5, PREPL inhibitor 16, LYPLA2 counter -9, Fam108B counter 0 and LYPLA1 inh 1.

Bioassay records as filed in PubChem.
